Reference: PubChem BioAssay AID1063 (University of Pittsburgh Molecular Library Screening Center, 2008)
Hit rate of the full screen: of about 200,000 compounds, about 18,000 (9%) were called active. This is one part of a sample in which actives are shown more often than they occur. A number with no mark means an inactive call. Rule as the data show it: active = inhibition above about 50%; inactive = the rest.

Assay: antileishmanial activity against promastigotes – primary screen (AID 1063);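 also: promastigotes grown with compound for 44 hours at 28 °C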
Conditions: Leishmania major promastigotes, resazurin fluorescence viability; at 10 µM; stronger effect = higher value
`COc1ccc(OC)c(NC(=O)CN2CCN(C(=O)c3ccco3)CC2)c1` gave an inhibition of -1.17%.
For `CCNC(=O)CC1C(=O)N(c2ccc(F)cc2)C(=O)N1Cc1cccs1` (stereo unspecified), the inhibition was -6.2%.
`CC(=O)Nc1nc(N(C)C)nc(N(C)C)n1` gave an inhibition of 2.36%.
With `COCCN(C(=S)Nc1ccccc1OC)C1CCN(C(C)C)CC1` the inhibition was -1.11%.
Work on `CCN(CC)C(=O)N(CC)Cc1ccccc1` yielded an inhibition of 0.88%.
Work on `Cc1ccc(OCCCn2c(=O)oc3ccccc32)cc1` yielded an inhibition of -3.5%.
`COc1cccc(/C=N\NC(=O)C2=NNC(=O)C2C)c1O` (stereo unspecified) showed an inhibition of -7.2%.
Compound `Cc1ccc2c(=O)oc(N(C)C)nc2c1` has an inhibition of 7.03%.
In the case of `CCOc1ccccc1Nc1ccc(C(=O)O)cc1[N+](=O)[O-]`, the inhibition is reported as -1.36%.
In the case of `CCOc1cc(CNCCN(C)C)c(Cl)cc1OCC(=O)NCCc1ccccc1`, the inhibition is reported as 99% (active).
`O=C(/C=C/c1ccccc1)c1ccccc1O` gave an inhibition of 9.25%.
For `Cc1nn(-c2ccc([N+](=O)[O-])cc2)c(N)c1-c1ccccc1`, the inhibition was -4.1%.
With `COC(=O)c1ccc(C2C(Oc3ccccc3C)C(=O)N2CCc2ccc(OC)c(OC)c2)cc1` (stereo unspecified) the inhibition was 5.32%.
With `CCCCC(=O)Nc1ccc2c(c1)OCCO2` the inhibition was 1.71%.
For `O=c1c2cc3c(=O)n(CC4CCCO4)c(=O)c3cc2c(=O)n1CC1CCCO1` (stereo unspecified), the inhibition was -5.65%.
With `Cn1c(=O)c2c(ncn2CC(=O)N/N=C/c2cn[nH]c2-c2ccc(F)cc2)n(C)c1=O` the inhibition was -7.31%.
Work on `C=C1c2cc(CC)ccc2NC(=O)N1c1ccc(C)cc1` yielded an inhibition of 12.2%.
Compound `OC(COc1ccccc1)Cn1cc(Br)cn1` (stereo unspecified) has an inhibition of -7.06%.
For `CC(C)CCC(C)NC(=O)c1ccc2nccnc2c1` (stereo unspecified), the inhibition was 11.2%.
`CCC(=O)c1ccc(N2CCN(C(=O)c3cc([N+](=O)[O-])ccc3F)CC2)c(F)c1` gave an inhibition of 12.8%.
For `O=C(CN1CCN(c2ccc(F)cc2)CC1)Nc1cccc(C(F)(F)F)c1`, the inhibition was -7.62%.
In the case of `CC(=O)Nc1ccc(S(=O)(=O)Oc2ccc(/C=N/N=C3/NC(=O)C(CC(=O)O)S3)cc2)cc1` (stereo unspecified), the inhibition is reported as -13.1%.
With `CCc1nnc(NC(=O)CCN(c2ccc(C)cc2)S(=O)(=O)c2ccccc2)s1` the inhibition was 71.3% (active).
With `CCC(=O)N1c2ccccc2NC2=C(C(=O)CCC2)C1c1ccco1` (stereo unspecified) the inhibition was 3.39%.
In the case of `CN(C)c1ccc(C=NCCc2ccc(S(N)(=O)=O)cc2)cc1`, the inhibition is reported as 3.91%.
For `CC(=O)O[C@]1(C(C)=O)CC[C@H]2[C@@H]3C=C(C)C4=CC(=O)CC[C@]4(C)[C@H]3CC[C@@]21C`, the inhibition was 69.8% (active).
`COc1ccc(C2=NN(c3nc4ccccc4s3)C(=O)C2)cc1` gave an inhibition of -7.22%.
For `CCOC(=O)C1=C(C)N=C2c3ccccc3C(=O)C2C1c1ccc(Br)cc1` (stereo unspecified), the inhibition was 99.4% (active).
For `CC(C)Cn1c(N)c(C(=O)NCc2cccs2)c2nc3ccccc3nc21`, the inhibition was 40.8%.
Compound `O=C(c1cccc(S(=O)(=O)Nc2ccccc2Cl)c1)N1CCN(C(=O)c2ccco2)CC1` has an inhibition of -0.85%.
In the case of `O=C(NN=C1CCC(=NNC(=O)c2cccnc2)CC1)c1cccnc1`, the inhibition is reported as -9.82%.
`CC(=O)NC1C(Oc2ccc(C=O)cc2)OC(COC(C)=O)C(OC(C)=O)C1OC(C)=O` (stereo unspecified) gave an inhibition of -1.48%.
In the case of `Cc1cccc(N2CCN(C(c3ccccc3)c3nnnn3CC3CCCO3)CC2)c1C` (stereo unspecified), the inhibition is reported as 75.9% (active).
Compound `N#Cc1cccc(NC(=O)CCC2CCCC2)c1` has an inhibition of 5.79%.
In the case of `O=S(=O)(NC1CC1)c1ccc2c3c(cccc13)CC2`, the inhibition is reported as 3.72%.
In the case of `COc1ccc(C(=O)ON=C2c3ccccc3-c3ccccc32)cc1OC`, the inhibition is reported as -6.29%.
For `Cc1cccc(CSc2nc3c(c(=O)n2C)SCC3)c1`, the inhibition was 7.35%.
For `NC(=O)c1ccc(CN2CCC(Cc3ccccc3)CC2)cc1`, the inhibition was 86.9% (active).
Compound `CSc1ncccc1C(=O)Nc1nc2ccc(F)cc2s1` has an inhibition of 28.5%.
Compound `C=CCNC(=O)CC12CC3CC(C1)CC(CC(=O)NCC=C)(C3)C2` has an inhibition of -6.25%.
`COc1ccnc(Oc2ccccc2)c1-c1ncn[nH]1` gave an inhibition of -5.3%.
`COc1cccc(NC(=S)NCCCN2CCOCC2)c1` gave an inhibition of 1.1%.
Work on `COc1cccc(N(Cc2nnc3n2CCCCC3)C(=O)Nc2ccccc2F)c1` yielded an inhibition of -3.13%.
`NS(=O)(=O)c1cccc(NC(=O)CSc2nc3ccccc3n2-c2ccccc2)c1` gave an inhibition of 9.64%.
With `O=[N+]([O-])c1ccc(NCCCN2CCOCC2)c(Cl)c1` the inhibition was 90.3% (active).
`COC(=O)c1nc2ccccc2s1` gave an inhibition of -8.95%.
In the case of `CC(=O)c1ccc(-c2nnc(CCC(=O)N(C)Cc3cnc4ccccn34)o2)s1`, the inhibition is reported as -0.67%.
Work on `COCCNc1nc2nonc2nc1N1CCCC1c1nccs1` (stereo unspecified) yielded an inhibition of -4.44%.
`CC1CC(C)CN(C(=O)CSc2ccsc2[N+](=O)[O-])C1` (stereo unspecified) showed an inhibition of 8.96%.
`COC(=O)c1ccc(CSc2nc3ccccc3c(=O)n2-c2cccc(OC)c2)o1` gave an inhibition of 46.8%.
In the case of `CC(C)(C)NC(=O)CN(C(=O)c1ccc(Cl)nc1)c1cccc2ccccc12`, the inhibition is reported as 31.5%.
`O=C(NCCCn1ccnc1)Nc1ccc(Cl)cc1Cl` gave an inhibition of 0.73%.
In the case of `CCOc1ccc(NC(=O)CCS(=O)(=O)c2ccc3c(c2)CCCN3C(=O)CC)cc1`, the inhibition is reported as 62.8% (active).
`CC1(C)NC(=O)N(CCOc2cccc(Oc3ccccc3)c2)C1=O` gave an inhibition of -11.3%.
With `O=C(O)CC1S/C(=N\N=C/c2ccccc2O)N(c2ccc(O)cc2)C1=O` (stereo unspecified) the inhibition was -7.61%.
`O=C(N/N=C/c1ccco1)c1ccc(C(=O)N/N=C/c2ccco2)o1` gave an inhibition of -1.3%.
In the case of `COc1ccc(NC(=S)NCc2cccs2)c(OC)c1`, the inhibition is reported as 53.3% (active).
Work on `COc1cccc(NC(=O)NCc2ccc(F)cc2)c1` yielded an inhibition of 2.02%.
In the case of `COc1cc(OC)cc(C(=O)NCC(=O)OCc2csc(-c3ccccc3)n2)c1`, the inhibition is reported as 34.9%.
For `Cc1c(C(=O)N2CCOCC2)[nH]c2ccc(OCc3ccccc3)cc12`, the inhibition was 88.8% (active).
For `N#C/C=C\Oc1ccc(Cl)cc1N`, the inhibition was 67.9% (active).
For `O=C(NCCN1CCOCC1)[C@H](Cc1ccccc1)N1C(=O)c2ccccc2C1=O`, the inhibition was -3.08%.
`COc1ccc(-n2c(C)cc(C(=O)CSc3nnc(-c4cccs4)o3)c2C)cc1` showed an inhibition of -4.2%.
`CCCc1nc(SCC(=O)Nc2ccccc2OC)c2c(=O)n(C)c(=O)n(C)c2n1` showed an inhibition of -9.77%.
For `COc1cc(NS(=O)(=O)c2ccc(NC(=O)c3ccc(S(=O)(=O)N4CCCCC4)cc3)cc2)ncn1`, the inhibition was -2.97%.
With `CCN1C(=O)/C(=C2\SC(N3CCCCC3)=NC2=O)c2ccccc21` the inhibition was 74.1% (active).
In the case of `O=C1COc2ccc(C(=O)COC(=O)C3CC(O)CN3S(=O)(=O)c3ccc(Cl)cc3)cc2N1` (stereo unspecified), the inhibition is reported as -7.23%.
For `O=C1CN(C(=O)CN2C(=O)NC3(CCCCC3)C2=O)c2ccccc2N1`, the inhibition was -5.28%.
With `CCCCn1nc(C(=O)Nc2ccc(S(=O)(=O)Nc3ncccn3)cc2)c2ccccc2c1=O` the inhibition was -10.7%.
For `O=C(NC1CCN(Cc2ccccc2)CC1)c1ccccc1F`, the inhibition was 62.4% (active).
For `COc1ccc(-c2csc(Nc3ccccn3)n2)cc1`, the inhibition was 15.6%.
With `Cc1cc(CNCc2c(C(=O)N(C)Cc3ccccc3)nc3ccccn23)nn1C` the inhibition was 0.26%.
Work on `O=C(COc1ccccc1Cl)Nc1ccc(C(=O)c2ccc(C(=O)O)cc2)cc1` yielded an inhibition of 0.1%.
For `COc1ccc(CNC(=O)CN(Cc2ccc(Cl)cc2)S(C)(=O)=O)cc1`, the inhibition was 57.5% (active).
In the case of `Cn1c(N)c(C(=O)COC(=O)/C=C/c2ccc(OC(F)F)cc2)c(=O)n(C)c1=O`, the inhibition is reported as -9.55%.
`CN1C(=O)/C(=N/OC(=O)c2ccccc2Br)c2ccccc21` showed an inhibition of -16.5%.
Work on `CCN(CC(=O)NC(=O)NCc1ccccc1)Cc1nc2ccccc2c(=O)[nH]1` yielded an inhibition of -3.9%.
With `CS(=O)(=O)Nc1cccc(C2=NN(S(=O)(=O)c3ccccc3)C(c3cccs3)C2)c1` (stereo unspecified) the inhibition was 90.1% (active).
Work on `COc1cc(NC(=O)CN(C)S(=O)(=O)c2ccc3nc(C)sc3c2)cc(OC)c1` yielded an inhibition of 13%.
For `Cc1[nH]c2ccccc2c1C(=O)COC(=O)c1c(-c2ccccc2)noc1C`, the inhibition was 95.7% (active).
With `Cn1cccc1/C=C1\SC(=O)N(CC(=O)Nc2ccc(F)cc2)C1=O` the inhibition was -0.17%.
For `COc1ccc(CC(NC(C)=O)C(=O)NC2CCN(C(=O)c3ccc(OC)c(OC)c3)CC2)cc1OC` (stereo unspecified), the inhibition was -4.66%.
In the case of `CC(C)(CNC(=O)c1ccc(Cl)c(S(=O)(=O)N2CCc3ccccc3C2)c1)N1CCOCC1`, the inhibition is reported as 50.3% (active).
With `O=C(NCc1ccco1)C1(c2ccc(Cl)cc2)CCCC1` the inhibition was 76.6% (active).
In the case of `NC(=O)N1CCc2ccccc21`, the inhibition is reported as -6.03%.
With `CC1CCC2(CC1)NC(=O)N(Cc1nnc(-c3cccs3)o1)C2=O` (stereo unspecified) the inhibition was 1.95%.
In the case of `COc1cccc(/C=N/NC(=O)c2cccc([N+](=O)[O-])c2)c1OS(=O)(=O)c1ccc(C)cc1`, the inhibition is reported as 55.1% (active).
Compound `CC(=O)c1sc(NC(=O)C2=NN(c3ccccc3)C(=O)CC2)nc1C` has an inhibition of 2.95%.
Compound `COc1cc(C(=O)NCc2ccc(-n3cccc3)cc2)cc(OC)c1OC` has an inhibition of 23%.
In the case of `CCC1CCCCN1C(=S)Nc1ccc(C(C)=O)cc1` (stereo unspecified), the inhibition is reported as -8.59%.
With `CCCC1(C(=O)OC)NC(c2ccco2)C2C(=O)N(C)C(=O)C21` (stereo unspecified) the inhibition was 4.05%.
